Records with an inconclusive call do not appear. Where a call stands in place of a potency, no number is given. Values without a mark were called inactive. Activity calls are given as the source filed them. The call rests on the fitted dose curve; in most records, active means well fitted curve in the direction sought with a large enough effect in the repeat runs; inconclusive means weak or mixed curves; inactive means no such curve, though single readings can be large; an effect the other way counts as inactive or inconclusive.
Further: nearly all actives have a fitted effect of over 50% in size.

The nature of one test: qHTS RealTime-Glo MT Cell Viability Assay in HepG2 cells - 16 hour (AID 1224885). Particulars: RealTime-Glo luminescence; series mostly up to 76.8 µM. Put shortly:
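Cell number in HepG2 cultures estimated from NanoLuc luminescence generated by metabolic reduction of a prosubstrate by living cells. The homogeneous, nonlytic format allowed repeated reads at 0, 8, 16, 24, 32 and 40 h of compound exposure.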
Take `CC(C)(C)c1n[nH]c(=S)n(N)c1=O`: the result was inactive. On the same count and under the same terms, as for `CC(C)C(=O)OCCc1ccccc1`, the entry is “inactive”. On the same count and under the same terms, then `CC(=O)Nc1ccc(S(=O)(=O)Cl)cc1`, with “inactive”. Still for that read-out and setting: then `CCCCOC(=O)c1ccccc1`, with “inactive”; and `CCCCCCN`, with “inactive”; and `Cc1ccccc1OCC(O)CO` (stereo unspecified), with “inactive”. In the case of `COC(=O)C1CC(=O)C(C(=O)OC)CC1=O` (stereo unspecified), the activity change, negative = cytotoxic was -8.58% [at 6.97 µM]. On to `BrCc1cccc(Oc2ccccc2)c1`, for which the result was inactive. The same measure, in the same setting: then `Cc1cccc(OCC(O)CNC(C)(C)C)c1C` (stereo unspecified), with “inactive”.

A short description of the next test: qHTS RealTime-Glo MT Cell Viability Assay in HEK293 cells - 24 hour (AID 1224886). Further: potency means the concentration at half of the fitted maximal effect. On activity change, negative = cytotoxicity: top concentration of the series differs between compounds. Particulars: RealTime-Glo luminescence; series mostly up to 76.8 µM. Put shortly: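 Homogeneous bioluminescent viability format in HEK293 cells (600 cells/well). Following 5 h at 37 C/5% CO2, 23 nL compound was pintooled; the signal was measured repeatedly during 40 h incubation.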
For orientation: In qHTS, concentration-response curves come from the screen itself.
`OCCCCC(O)CO` (stereo unspecified): the Potency entry was “inactive”.

On to `Cc1cccc2nccnc12`, for which the Potency entry was “inactive”. Consider `CN(C)C(=O)CNC(=O)Cc1ccccc1`, for which the Potency entry is “inactive”. As for `CN(CCOc1ccc(NS(C)(=O)=O)cc1)CCc1ccc(NS(C)(=O)=O)cc1`, the Potency entry was “inactive”. The same measure, in the same setting: as for `C=CC(OCC)OCC`, the entry is “inactive”; as for `CCCCCCCCSCC`, “inactive”; as for `Cc1[nH]cnc1-c1ccc(Cl)cc1`, “inactive”. Still for that read-out and setting: as for `c1ccc2c(c1)ccc1c3ccccc3ccc21`, the entry is “inactive”. With `NS(=O)(=O)c1cc2c(cc1Cl)CN(C1CCCCC1)C2=O`, the Potency is 9.52 µM (active).

As to `Oc1cn2c(n1)Nc1ccc(Cl)c(Cl)c1C2`, the activity change, negative = cytotoxicity is 2% [at 15.8 µM]. Take `CCOC(=O)c1ncn2c1CN(C)C(=O)c1cc(F)ccc1-2`: the Potency entry is “inactive”. The same measure, in the same setting: then `CN1C(C)(C)CCCC1(C)C`, with “inactive”; and `CC(C)(C)c1cc(CCC(=O)NN)cc(C(C)(C)C)c1O`, with “inactive”. For the molecule `C[Si](C)=O`, the activity change, negative = cytotoxicity was 0.58% [at 6.97 µM]. As to `CCc1ccc(C=O)cc1`, the Potency result was “inactive”. Consider `CC(=O)OC(C)OC(=O)C(C)c1ccc(-c2ccccc2)c(F)c1` (stereo unspecified), for which the Potency entry is “inactive”. In the case of `COP(=O)(OC)OC(c1ccc(Cl)cc1)P(=O)(OC)OC` (stereo unspecified), the Potency entry is “inactive”.

Source of the values: PubChem BioAssay (Tox21).
